HCMV inh – human cytomegalovirus inhibition | HFF cells, HCMV-luciferase reporter, 72 h; stronger effect = lower value | activity change, negative = inhibition, % at 57.5 µM | actives 4.5% (n = 410,000); in the data active = activity change below about -60%; inconclusive = no clear call, values can overlap the other calls; inactive = above about -39%
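Cell-based, HFFs, 1000 cells/well, 16 h 37C; cpds in DMSO + HCMV-luc, MOI 1 PFU/cell; 72 h 37C; OneGlo luminescence after 5 min RT; norm. to buffer vs Salinomycin 10uM.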
FMDV antiviral – blocks foot and mouth disease virus; FMDV antiviral cell-based qHTS; Potency, µM (top dose mostly 57.9 µM), for inactives: top-dose activity change, negative = inhibition, hits mostly inhibitors; actives 1.2% (n = 410,000); AID 1159524; calls by dose curve; tested in HEK293T cells; note: read-out not given here; potency is the fitted concentration of half-maximal effect; nearly all actives have a fitted effect of over 45% in size
HCV inhibitor – HCV inhibition; Huh7.5.1 HCVcc-Cre infection, luciferase reporter, 44 h; Potency, µM (series often up to 41.8 µM), for the others: at the top dose activity change, negative = inhibition, actives largely listed as inhibitors; actives 3.4% (n = 340,000); AID 651820; note: potency is the fitted concentration of half-maximal effect
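After 44 h co-culture of compound, cells and HCVcc-Cre (~0.5 moi), substrate is added for 15 min at room temperature and luciferase measured over 15 sec. Cells were seeded at 1,000/well and pre-cultured 4 h.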
AmpC inh no detg – AmpC beta-lactamase inhibition without detergent; P00811; AID 485341; AmpC nitrocefin hydrolysis, absorbance 480 nm, 0.0001% Triton; actives 0.52% (n = 330,000); Potency, µM (doses to about 57.1 µM), inactives show at the top dose activity change, negative = inhibition, usual class: inhibitors;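 note: potency is the fitted concentration of half-maximal effect; plate controls were no compound for no effect and no enzyme for full effect; nearly all actives have a fitted effect of over 20% in size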
Target sequence (P00811 whole entry, looked up): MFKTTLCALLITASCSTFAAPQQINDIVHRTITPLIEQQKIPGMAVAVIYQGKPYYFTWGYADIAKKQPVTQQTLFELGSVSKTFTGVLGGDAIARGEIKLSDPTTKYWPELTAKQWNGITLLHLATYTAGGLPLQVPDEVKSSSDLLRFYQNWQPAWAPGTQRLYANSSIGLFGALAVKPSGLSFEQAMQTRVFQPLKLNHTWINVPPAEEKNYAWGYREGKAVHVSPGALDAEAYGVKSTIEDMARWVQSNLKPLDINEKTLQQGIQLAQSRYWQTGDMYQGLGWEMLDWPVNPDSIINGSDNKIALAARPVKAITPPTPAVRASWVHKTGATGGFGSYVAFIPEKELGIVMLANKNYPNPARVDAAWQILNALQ
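20 mM phosphate pH 7.0 + 0.01% (detergent screen) or 0.0001% Triton X-100; 5.3 nM AmpC reagent; cpd preinc 15 min RT; nitrocefin (800 uM stock) to start; A480 q20 s × 4 min; Activity was normalised to no-enzyme and no-compound control wells.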
AmpC detergent – blocks E. coli AmpC beta-lactamase in detergent assay. AmpC hydrolysis of nitrocefin, absorbance 480 nm, 0.01% Triton. Potency, µM (highest dose often 114 µM), for inactives: at the highest dose activity change, negative = inhibition, usual class: inhibitors. actives 0.041% (n = 370,000). P00811;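 note: potency is the fitted concentration of half-maximal effect; 0% = no-compound wells and -100% = no-enzyme wells; nearly all actives have a fitted effect of over 25% in size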
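AmpC (5.3 nM in the dispensed reagent) in 20 mM phosphate pH 7.0 with 0.01% (detergent screen) or 0.0001% Triton X-100 was preincubated with compounds for 15 min at room temperature. Nitrocefin was then added from an 800 uM solution, and hydrolysis was followed at 480 nm.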
* marks the source's active call; other numbers are inactive results; ? = inconclusive; nt = no result given; [ ] = dose if it differs, or a comment. An excerpt weighted towards active compounds, which were near 7.3% of everything screened. Unless noted, calls come from the whole dose curve; as a rule, active = well fitted curve in the direction sought with a large enough effect; inconclusive = small, poorly fitted or top-dose-only effect, or another doubt; inactive = no such curve, though single readings can be large; an effect the other way counts as inactive or inconclusive. Unless noted, % is set by controls: 0 for no effect and ±100 for the full control effect.

SMILES | HCMV inh | FMDV antiviral | HCV inhibitor | AmpC inh no detg | AmpC detergent
CC(=O)c1c(C)[nH]c(C(=O)Nc2cccc(S(=O)(=O)N3CCOCC3)c2)c1C | 147.1 | 15.6% | ? | -30.8% | -10.6%
NC1=NC[C@H](Cc2ccc(O)cc2)N1CCC12CC3CC(CC(C3)C1)C2 | -72.5* | ? | 2.2% | -4.4% | 4.5%
O=C(COC(=O)c1ccc2[nH]c3c(c2c1)CCCC3)Nc1ccccc1Cl | 17.8 | -22.4% | ? | -13.1% | -5.0%
Cc1cccc(-c2noc(CCC(=O)Nc3ccccc3)n2)c1 | ? | nt | -10.7% | 0.7% | ?
O=C(NCc1cccnc1)c1nc(-c2ccc(C(F)(F)F)cc2)no1 | -60.5* | -27.0% | ? | 7.0% | -6.2%
CCc1ccc(CCC(=O)Nc2ncc(Cc3ccccc3Cl)s2)o1 | -60.8* | -21.4% | ? | -27.8% | -1.8%
COc1ccc(OCC2NCCc3cc(OC)c(OC)cc32)cc1 (centres undefined) | -31.0 | -9.1% | ? | -22.5% | -20.0%
CCOC(=O)c1ccc(OCC2c3cc(OC)c(OC)cc3CCN2C(=O)Cc2ccc(OC)c(OC)c2)cc1 (centres undefined) | 20.8 | -15.4% | nt | nt | 1.4%
CC(C)Cn1c(N)c(C(=O)COC(=O)c2cnc(Cl)c(Cl)c2)c(=O)n(C)c1=O | 13.2 | -34.0% | 15.8µM* | -9.3%[11.4 µM] | ?
O=C(N/N=C/c1ccc(O)c(O)c1O)/C(=C/c1ccc([N+](=O)[O-])cc1)NC(=O)c1ccccc1 | 22.7 | -28.7% | 6.31µM* | -41.7% | -3.7%
CC1=C(C(=O)OCc2ccc3c(c2)OCO3)C(c2ccccc2OCc2ccccc2)NC(=O)N1 (centres undefined) | -24.2 | nt | 10µM* | -21.7% | 2.3%
COc1ccc(Nc2nc3ccc(Cl)cc3nc2-n2nc(C)cc2C)cc1 | 20.2 | -0.4% | nt | nt | -3.8%
CCN(CC)C(=O)c1ccc(/C=C/c2c[nH]c3ccccc23)[n+](C)c1 | 89.2 | -21.5% | 29.3% | -22.4% | ?
NS(=O)(=O)c1ccc(CCNCC(=O)N2CCC(Cc3ccccc3)CC2)cc1 | -61.2* | -19.6% | 11.2µM* | 92.1% | -3.3%
Cc1sc2ncnc(NCc3ccco3)c2c1C | -36.1 | ? | ? | -22.8% | ?
Cc1ccc(Cl)cc1N1CCN(C(=O)C2(S(=O)(=O)c3ccc(Cl)cc3)CC2)CC1 | 30.8 | ? | 14.1µM* | 45.3% | -8.1%
COc1cc(/C=C/C(=O)c2c(O)cc(C)oc2=O)ccc1O | nt | -6.5% | nt | nt | nt
O=S(=O)(c1cc(O)ccc1O)c1cccc2c(S(=O)(=O)c3cc(O)ccc3O)cccc12 | -21.7 | 13.2% | 10µM* | 20µM* | -10.1%
CCCCCCC(NC(=O)c1ccc(C)cc1)C(=O)O (centres undefined) | 9.2 | -0.2% | 1.9% | -19.3% | nt
Cc1cccc(Cc2nnc(CCC(=O)NCc3cn4ccccc4n3)o2)c1 | -32.0 | 0.4% | 3.6% | 19.2% | 9.6%
COc1ccccc1C(C)NC(=O)CN(C)CC(=O)Nc1c(C)cccc1C (centres undefined) | -1.9 | -12.9% | -3.0% | 19.1% | ?
COc1cc2c(cc1OC)C(COc1cccc(C(F)(F)F)c1)NCC2 (centres undefined) | -71.4* | ? | ? | 31.8% | 3.9%
CC(=O)N1CCc2cc(S(=O)(=O)N3CCOCC3)ccc21 | -7.0 | -1.2% | 8.4% | -2.1% | -1.4%
COc1ccc(C(=O)NNC(=O)c2ccccn2)cc1 | -83.6* | 1.78µM* | 0.1% | 8.6% | -3.7%
O=C1OC(N2C(=O)CC[C@H]2C(=O)Nc2ccc(Br)cc2F)c2ccccc21 (some centres undefined) | 0.0 | -22.7% | 3.9% | -4.9% | -10.0%
SMILES | HCMV inh | FMDV antiviral | HCV inhibitor | AmpC inh no detg | AmpC detergent
O=C(Cn1cccn1)N1CCCC(N2CCN(c3cccc(C(F)(F)F)c3)CC2)C1 (centres undefined) | -2.6 | 0.6% | nt | 95.6% | 2.9%
Cc1nnc(SCC(=O)Nc2ccc(F)cc2F)n(N)c1=O | -6.4 | -8.4% | nt | -14.7% | 0.5%
O=C(Cn1cc(C(=O)C2CCCCC2)c2ccccc21)Nc1ccccc1Cl | -14.1 | -24.9% | nt | nt | 16.9%
COC(=O)c1c(NC(=O)C2CC2)sc2c1CCCC2 | 1.5 | -8.8% | 10µM* | 44.7µM* | ?
Fc1ccccc1CCNc1c2c(nc3ncnn13)CCCC2 | -77.4* | -24.9% | ? | -7.1% | -8.3%
COc1ccccc1S(=O)(=O)N(C)C[C@H]1OCc2cn(nn2)CCCC(=O)N([C@H](C)CO)C[C@@H]1C | -7.5 | -16.3% | nt | nt | nt
Cc1c(Cl)cccc1NC(=O)CSC(C)c1nc2ccccc2c(=O)[nH]1 (centres undefined) | ? | -11.0% | 1.6% | -2.5% | 1.1%
Cc1ccc2c(c1)C(=O)C(=O)N2Cc1ccc(OC(C)C)cc1 | -76.3* | -8.7% | nt | nt | 5.2%
O=C1CN=C(c2ccc[nH]2)c2cc(Cl)ccc2N1 | -94.3* | -8.8% | 0.5% | -22.4% | -5.4%
CCOc1cc(C2Sc3ccccc3NC3=C2C(=O)c2ccccc23)ccc1O (centres undefined) | ? | 25.4% | nt | nt | 3.2%
CC(C)c1ccc(NC(=O)c2cc3c(=O)oc4ccccc4c3s2)cc1 | ? | 7.9% | nt | nt | -1.4%
N#Cc1cc2c(nc1SCC(=O)Nc1ccc(C(F)(F)F)cc1)C1CCN2CC1 | -75.4* | ? | nt | nt | 2.4%
CCOc1ccc(CCNC(=O)c2cc3ccccn3n2)cc1OCC | 9.7 | ? | 12.6µM* | 1.2% | -13.7%
CCOc1ccc(NC(=O)C(Cc2ccccc2)N2C(=O)c3cccc4cccc(c34)C2=O)cc1 (centres undefined) | -99.2* | -9.4% | ? | -9.5% | -3.7%
COc1ccccc1/C=N/NS(=O)(=O)c1ccccc1 | -1.8 | 51.7% | 10.6% | -31.9% | 0.1%
CCc1noc(C)c1C(=O)OCC(=O)Nc1nc(-c2ccc(F)c(F)c2)cs1 | 14.2 | 14.1µM* | ? | -34.0% | -2.3%
CCCN1CCC(=O)N([C@H](CN=[N+]=[N-])Cc2ccccc2)CC1 | -4.6 | 8.7% | -1.2% | -3.6% | -8.2%
COc1ccc(CNC(=O)C(c2ccc(C)cc2)N(Cc2cccs2)C(=O)c2ccc3c(c2)OCCO3)cc1 (centres undefined) | ? | ? | 11.2µM* | -15.7% | ?
CC(C)NC(=O)[C@H](CSCc1ccccc1)N1Cc2ccccc2C1=O | 4.6 | -10.8% | 15.9% | 0.9% | ?
O=C1C2=C(Nc3ccccc3SC2c2c(F)cccc2Cl)c2ccccc21 (centres undefined) | 19.2 | -2.8% | nt | nt | -0.1%
CC(=O)c1ccc(N2CCN(S(=O)(=O)c3ccc4c(c3)CC(C)N4C(C)=O)CC2)cc1 (centres undefined) | -28.1 | ? | 6.31µM* | 150.8% | -2.0%

Source: PubChem BioAssay
